This note sets out measurements from PubChem BioAssay.

Records with an inconclusive call do not appear. Active and inactive are the calls of the source.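 The calls were made as follows: active = cell viability at or below a set limit in both duplicate runs, the limit being the all-compound median minus 4 SD (cut at about 23% in these data, passing the limit was not always enough); inconclusive = no clear call, values can overlap the other calls; inactive = the rest.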

The experiment can be described thus: viability of HCT116 without oncogenic beta-catenin – human colon tumor cells, pilot screen (AID 823).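 Also: 0% = wells killed by 20 µM Hyamine and 100% = untreated DMSO cell wells.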 Conditions: HCT116 beta-catenin knockout viability, CellTiter-Glo, 60 h; at 10 µM; hits give low values.
Turning to `COc1cccc(C2CC(c3ccc(Cl)cc3)n3nc(N)nc3N2)c1` (stereo unspecified), the viability was 100% (inactive).

In the case of `CC(=O)c1c(C)oc(C)c1CSCc1ccc(C(=O)O)o1`, the viability is 95.7% (inactive).

Consider `CC(=O)Nc1ccc(S(=O)(=O)c2ccc(N)cc2)cc1N`, for which the viability was 104% (inactive).

For `COC(=O)C1C2C=CC3(CN(C(C)C)C(=O)C13)O2` (stereo unspecified), the viability is 106% (inactive).

Turning to `CC(c1ccc(Br)cc1)N1CC23C=CC(O2)C(C(=O)O)C3C1=O` (stereo unspecified), the viability is 102% (inactive).

With `CC(C)C(NS(=O)(=O)c1ccc2c3c(cccc13)C(=O)N2)C(=O)O` (stereo unspecified), the viability was 97% (inactive).

As for `CC1=C(C(=O)OCc2ccc3c(c2)OCO3)C(c2ccc(Cl)cc2)NC(=O)N1` (stereo unspecified), the viability was 19.4% (active).

In the case of `CCOc1ccc2[nH]c(C)c(CN3CCOCC3)c(=O)c2c1`, the viability was 96.5% (inactive).

On to `CC(NC(=O)CSc1ncnc2nc[nH]c12)c1ccccc1` (stereo unspecified), for which the viability was 99.8% (inactive).

On to `CCOc1ccc(N=Cc2c(O)cc(C)oc2=O)cc1`, for which the viability was 107% (inactive).

With `O=C(OCN1C(=O)c2ccccc2C1=O)c1ccco1`, the viability was 96.7% (inactive).

`O=C(Nc1cccnc1)c1cc(-c2ccc(Br)cc2)on1`: the viability was 100% (inactive).

In the case of `CN1CCN(c2ccccc2NC(=O)C(Cc2ccccc2)n2cccc2)CC1` (stereo unspecified), the viability was 55.6% (inactive).

Regarding `COc1ccc(NC(=O)C2CCN(S(=O)(=O)c3cccc4cccnc34)CC2)cc1OC`, the viability is 107% (inactive).

As to `CCn1cc(C(=O)NCCCN2CCC(C)CC2)c2cc(OC)c(OC)cc2c1=O`, the viability was 99.3% (inactive).

With `COc1ccccc1NC(=O)C1C2C=CC3(CN(Cc4cccnc4)C(=O)C13)O2` (stereo unspecified), the viability is 98.2% (inactive).
